Test results: PubChem BioAssay (Tox21)
Inconclusive results are not listed. Activity calls are given as the source filed them. Calls follow the shape of the dose curve; as a rule, active = well fitted curve in the direction sought with a large enough effect in the repeat runs; inconclusive = weak or mixed curves; inactive = no such curve, though single readings can be large; an effect the other way counts as inactive or inconclusive.

Key:
[1] = A CellTox Green Cytotoxicity Assay to monitor cytotoxicity in HEK293 cells - 40 hour (AID 1224871); also: nearly all actives have a fitted effect of over 45% in size
Procedure, shortened: (§1)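 Dead-cell fluorescence measured kinetically: asymmetric cyanine dye, HEK293, 600 cells/well, 5 h settle, 23 nL cpd/DMSO, 37 C, reads 0–40 h every 8 h.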

[2] = qHTS RealTime-Glo MT Cell Viability Assay in HEK293 cells - 16 hour (AID 1224872); also: top concentration of the series differs between compounds; nearly all actives have a fitted effect of over 50% in size
Procedure, shortened: (§2)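 Assay medium contained NanoLuc luciferase plus cell-permeant prosubstrate, added with HEK293 cells at 600 cells/well. After 5 h at 37 C/5% CO2 compounds were added; plates stayed at 37 C for 40 h with serial luminescence reads.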

[3] = qHTS RealTime-Glo MT Cell Viability Assay in HepG2 cells - 8 hour (AID 1224873); also: nearly all actives have a fitted effect of over 55% in size
Procedure, shortened: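 Real-time viability: cells seeded at 600 per well together with NanoLuc and cell-permeant prosubstrate, compounds added after 5 h incubation. Luminescence tracked at 0, 8, 16, 24, 32 and 40 h of exposure.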

[4] = qHTS RealTime-Glo MT Cell Viability Assay in HEK293 cells - 40 hour (AID 1224874); settings: RealTime-Glo luminescence; max response: hits give low values; also: nearly all actives have a fitted effect of over 50% in size
Procedure, shortened: (§3)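 600 HEK293 cells per well, dispensed already mixed with RealTime-Glo MT reagents. Compound dosing came 5 h later. The same wells were read for luminescence at 0, 8, 16, 24, 32 and 40 h of exposure at 37 C.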

[5] = A CellTox Green Cytotoxicity Assay to monitor cytotoxicity in HEK293 cells - 24 hour (AID 1224875); also: series mostly up to about 77 µM; nearly all actives have a fitted effect of over 45% in size
Procedure, shortened: as §1

[6] = A CellTox Green Cytotoxicity Assay to monitor cytotoxicity in HepG2 cells - 16 hour (AID 1224876); also: nearly all actives have a fitted effect of over 45% in size
Procedure, shortened: (§4)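 First, HepG2 cells (600/well) mixed with reagent were plated; second, after 5 h at 37 C they received compounds via pintool; third, fluorescence was measured at 0 h through 40 h at 8 h intervals.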

[7] = qHTS RealTime-Glo MT Cell Viability Assay in HepG2 cells - 32 hour (AID 1224877); also: nearly all actives have a fitted effect of over 55% in size
Procedure, shortened: (§5)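 qHTS, HepG2, 600 cells/well, RealTime-Glo (NanoLuc + prosubstrate) added with cells; 5 h preincubation; DMSO compound addition; 37 C; luminescence at 0/8/16/24/32/40 h.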

[8] = A CellTox Green Cytotoxicity Assay to monitor cytotoxicity in HepG2 cells - 24 hour (AID 1224878); also: nearly all actives have a fitted effect of over 45% in size
Procedure, shortened: as §4

[9] = A CellTox Green Cytotoxicity Assay to monitor cytotoxicity in HepG2 cells - 40 hour (AID 1224879); also: nearly all actives have a fitted effect of over 40% in size
Procedure, shortened: as §4

[10] = qHTS RealTime-Glo MT Cell Viability Assay in HEK293 cells - 0 hour (AID 1224880)
Procedure, shortened: as §3

[11] = A CellTox Green Cytotoxicity Assay to monitor cytotoxicity in HEK293 cells - 32 hour (AID 1224881); also: nearly all actives have a fitted effect of over 40% in size
Procedure, shortened: as §1

[12] = A CellTox Green Cytotoxicity Assay to monitor cytotoxicity in HepG2 cells - 0 hour (AID 1224882); also: nearly all actives have a fitted effect of over 35% in size
Procedure, shortened: as §4

[13] = A CellTox Green Cytotoxicity Assay to monitor cytotoxicity in HepG2 cells - 32 hour (AID 1224883); also: nearly all actives have a fitted effect of over 50% in size
Procedure, shortened: as §4

[14] = A CellTox Green Cytotoxicity Assay to monitor cytotoxicity in HEK293 cells - 8 hour (AID 1224884); also: nearly all actives have a fitted effect of over 35% in size
Procedure, shortened: as §1

[15] = qHTS RealTime-Glo MT Cell Viability Assay in HEK293 cells - 24 hour (AID 1224886); also: top concentration of the series differs between compounds; nearly all actives have a fitted effect of over 50% in size
Procedure, shortened: as §2

[16] = qHTS RealTime-Glo MT Cell Viability Assay in HEK293 cells - 8 hour (AID 1224887)
Procedure, shortened: as §3

[17] = qHTS RealTime-Glo MT Cell Viability Assay in HepG2 cells - 0 hour (AID 1224889); also: nearly all actives have a fitted effect of over 50% in size
Procedure, shortened: as §5

[18] = A CellTox Green Cytotoxicity Assay to monitor cytotoxicity in HepG2 cells - 8 hour (AID 1224890); also: nearly all actives have a fitted effect of over 45% in size
Procedure, shortened: as §4

[19] = qHTS RealTime-Glo MT Cell Viability Assay in HepG2 cells - 16 hour (AID 1224885); also: nearly all actives have a fitted effect of over 50% in size
Procedure, shortened: as §5

[20] = A CellTox Green Cytotoxicity Assay to monitor cytotoxicity in HEK293 cells - 16 hour (AID 1224888); also: nearly all actives have a fitted effect of over 35% in size
Procedure, shortened: as §1
% is scaled to controls: 0 for no effect and ±100 for the full control effect.

Cc1cccc(OCC(O)CNC(C)(C)C)c1C (stereo not given)
inactive: Potency [1] | Potency [2] | outcome [3] | max response [4] 0.394% | outcome [5] | outcome [6] | outcome [7] | outcome [8] | Potency [9] | Potency [10] | Potency [11] | outcome [12] | Potency [13] | Potency [14] | Potency [15] | Potency [16] | Potency [17] | outcome [18]

Oc1cn2c(n1)Nc1ccc(Cl)c(Cl)c1C2
inactive: cytotoxicity increase [1] 2.17% [at 15.8 µM] | activity change, negative = cytotoxicity [2] 6.18% [at 15.8 µM] | viability change, negative = cytotoxic [3] -0.13% [at 15.8 µM] | max response [4] 10.9% | activity change [5] -3.58% [at 15.8 µM] | cytotoxicity increase [6] -4.2% [at 15.8 µM] | activity change, negative = cytotoxic [7] -1.97% [at 15.8 µM] | cytotoxicity [8] -5.44% [at 15.8 µM] | cytotoxicity increase [9] -8.09% [at 15.8 µM] | activity change, negative = cytotoxicity [10] -2.73% [at 15.8 µM] | cytotoxicity increase [11] -4.2% [at 15.8 µM] | cytotoxicity [12] 3.67% [at 15.8 µM] | cytotoxicity increase [13] -1.99% [at 15.8 µM] | activity change, negative = cytotoxic [19] 1.52% [at 15.8 µM] | activity change, negative = cytotoxicity [15] 2% [at 15.8 µM] | activity change, negative = cytotoxicity [16] 1.19% [at 15.8 µM] | activity change [20] -3.07% [at 15.8 µM] | activity change, negative = cytotoxicity [17] -2.51% [at 15.8 µM] | cytotoxicity increase [18] -5.9% [at 15.8 µM]

COC(=O)CCc1ccc(OCC(O)CNC(C)C)cc1 (stereo not given)
inactive: Potency [1] | Potency [2] | outcome [3] | max response [4] 5.47% | outcome [5] | outcome [6] | outcome [7] | outcome [8] | Potency [9] | Potency [10] | Potency [11] | outcome [12] | Potency [13] | Potency [14] | outcome [19] | Potency [16] | Potency [17] | outcome [18]

O=P(O)(O)OP(=O)(O)O
inactive: Potency [1] | Potency [2] | outcome [3] | max response [4] 2.82% | outcome [5] | outcome [6] | outcome [7] | outcome [8] | Potency [9] | Potency [10] | Potency [11] | outcome [12] | Potency [13] | outcome [19] | Potency [15] | Potency [16] | Potency [17] | outcome [18]

CCOC(=O)c1ncn2c1CN(C)C(=O)c1cc(F)ccc1-2
inactive: Potency [1] | Potency [2] | outcome [3] | max response [4] -10.6% | outcome [5] | outcome [6] | outcome [7] | outcome [8] | Potency [9] | Potency [10] | Potency [11] | outcome [12] | Potency [13] | outcome [19] | Potency [15] | Potency [16] | outcome [20] | Potency [17] | outcome [18]

CC(CO)c1ccccc1 (stereo not given)
inactive: Potency [1] | Potency [2] | outcome [3] | max response [4] -0.132% | outcome [5] | outcome [6] | outcome [7] | outcome [8] | Potency [9] | Potency [10] | Potency [11] | outcome [12] | Potency [13] | outcome [19] | Potency [15] | Potency [16] | outcome [20] | Potency [17] | outcome [18]

C[C@@H](O)[C@H]1C(=O)N2C(C(=O)O)=C(SCCN=CN)C[C@H]12
inactive: Potency [1] | Potency [2] | outcome [3] | max response [4] 2.62% | outcome [5] | outcome [6] | outcome [7] | outcome [8] | Potency [9] | Potency [10] | Potency [11] | outcome [12] | Potency [13] | Potency [14] | outcome [19] | Potency [16] | outcome [20] | Potency [17] | outcome [18]

CCCCC(CC)COCCO (stereo not given)
inactive: Potency [1] | Potency [2] | outcome [3] | max response [4] -0.338% | outcome [5] | outcome [6] | outcome [7] | outcome [8] | Potency [9] | Potency [10] | Potency [11] | outcome [12] | Potency [13] | outcome [19] | Potency [15] | Potency [16] | outcome [20] | Potency [17] | outcome [18]

COc1cc(NS(=O)(=O)c2ccc(N)cc2)nc(OC)n1
inactive: Potency [1] | Potency [2] | outcome [3] | max response [4] 5.69% | outcome [5] | outcome [6] | outcome [7] | outcome [8] | Potency [9] | Potency [10] | Potency [11] | outcome [12] | Potency [13] | Potency [14] | Potency [15] | Potency [16] | outcome [20] | Potency [17] | outcome [18]

O=C(CCNNC(=O)c1ccncc1)NCc1ccccc1
inactive: Potency [1] | Potency [2] | outcome [3] | max response [4] 3.81% | outcome [5] | outcome [6] | outcome [7] | outcome [8] | Potency [9] | Potency [10] | Potency [11] | outcome [12] | Potency [13] | Potency [14] | Potency [15] | Potency [16] | outcome [20] | Potency [17] | outcome [18]

On1nnc2ccccc21
inactive: Potency [1] | Potency [2] | outcome [3] | max response [4] -15.2% | outcome [5] | outcome [6] | outcome [7] | outcome [8] | Potency [9] | Potency [10] | Potency [11] | outcome [12] | Potency [13] | Potency [14] | Potency [16] | outcome [20] | Potency [17] | outcome [18]

Cc1ccc2c(c1)OCC(=O)CO2
inactive: Potency [1] | Potency [2] | outcome [3] | max response [4] -8.18% | outcome [5] | outcome [6] | outcome [7] | outcome [8] | Potency [9] | Potency [10] | Potency [11] | outcome [12] | Potency [13] | Potency [14] | outcome [19] | Potency [16] | Potency [17] | outcome [18]

CC(C(=O)O)c1ccc2c(c1)CC(=O)c1ccccc1S2 (stereo not given)
inactive: Potency [1] | Potency [2] | outcome [3] | max response [4] -2.02% | outcome [5] | outcome [6] | outcome [7] | outcome [8] | Potency [9] | Potency [10] | Potency [11] | outcome [12] | Potency [13] | Potency [14] | Potency [15] | Potency [16] | outcome [20] | Potency [17] | outcome [18]

COc1nccnc1NS(=O)(=O)c1ccc(N)cc1
inactive: Potency [1] | Potency [2] | outcome [3] | max response [4] 2.98% | outcome [5] | outcome [6] | outcome [7] | outcome [8] | Potency [9] | Potency [10] | Potency [11] | outcome [12] | Potency [13] | outcome [19] | Potency [15] | Potency [16] | outcome [20] | Potency [17] | outcome [18]

CCOCCOCCOCC
inactive: Potency [1] | Potency [2] | outcome [3] | max response [4] 4.8% | outcome [5] | outcome [6] | outcome [7] | outcome [8] | Potency [9] | Potency [10] | Potency [11] | outcome [12] | Potency [13] | outcome [19] | Potency [15] | Potency [16] | outcome [20] | Potency [17] | outcome [18]

Cc1ccccc1N=O
inactive: Potency [1] | Potency [2] | outcome [3] | max response [4] 9.08% | outcome [5] | outcome [6] | outcome [7] | outcome [8] | Potency [9] | Potency [10] | Potency [11] | outcome [12] | Potency [13] | outcome [19] | Potency [15] | Potency [16] | outcome [20] | Potency [17] | outcome [18]

NCCS
inactive: Potency [1] | Potency [2] | outcome [3] | max response [4] 7.37% | outcome [5] | outcome [6] | outcome [7] | outcome [8] | Potency [9] | Potency [10] | Potency [11] | outcome [12] | Potency [13] | Potency [14] | outcome [19] | Potency [16] | Potency [17] | outcome [18]

CN(C)c1ccc(C=O)cc1
inactive: Potency [1] | Potency [2] | outcome [3] | max response [4] 14.8% | outcome [5] | outcome [6] | outcome [7] | outcome [8] | Potency [9] | Potency [10] | Potency [11] | outcome [12] | Potency [13] | Potency [14] | Potency [15] | Potency [16] | outcome [20] | Potency [17] | outcome [18]

Nc1ccc(S(=O)(=O)Nc2ccc(Cl)nn2)cc1
inactive: Potency [1] | Potency [2] | outcome [3] | max response [4] -0.389% | outcome [5] | outcome [6] | outcome [7] | outcome [8] | Potency [9] | Potency [10] | Potency [11] | outcome [12] | Potency [13] | Potency [14] | Potency [15] | Potency [16] | Potency [17] | outcome [18]

Cc1[nH]cnc1-c1ccc(Cl)cc1
inactive: Potency [1] | Potency [2] | outcome [3] | max response [4] -3.17% | outcome [5] | outcome [6] | outcome [7] | outcome [8] | Potency [9] | Potency [10] | Potency [11] | outcome [12] | Potency [13] | Potency [14] | Potency [16] | Potency [17] | outcome [18]

CC(=O)Nc1ccc(S(=O)(=O)Cl)cc1
inactive: Potency [1] | Potency [2] | outcome [3] | max response [4] -6.18% | outcome [5] | outcome [6] | outcome [7] | outcome [8] | Potency [9] | Potency [10] | Potency [11] | outcome [12] | Potency [13] | outcome [19] | Potency [15] | Potency [16] | outcome [20] | Potency [17] | outcome [18]
